From PubChem
TRPML1 inh = qHTS for Inhibitors of the Human Mucolipin Transient Receptor Potential 1 (TRPML1) | Mucolipin-1 (Homo sapiens), Q9GZU1 | activity change, negative = inhibition, % (test concentration not listed) | actives 0.02% (n = 390,000) | TRPML1-inducible cells, Ca2+ dye fluorescence, FDSS; active compounds read low; inhibition of EC80 agonist-evoked calcium signal; in the data active = activity change below about -50%; inconclusive = between about -30% and that limit;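 note: stimulus is agonist 54-4 at its EC80 concentration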
Target sequence (Q9GZU1 whole entry, looked up): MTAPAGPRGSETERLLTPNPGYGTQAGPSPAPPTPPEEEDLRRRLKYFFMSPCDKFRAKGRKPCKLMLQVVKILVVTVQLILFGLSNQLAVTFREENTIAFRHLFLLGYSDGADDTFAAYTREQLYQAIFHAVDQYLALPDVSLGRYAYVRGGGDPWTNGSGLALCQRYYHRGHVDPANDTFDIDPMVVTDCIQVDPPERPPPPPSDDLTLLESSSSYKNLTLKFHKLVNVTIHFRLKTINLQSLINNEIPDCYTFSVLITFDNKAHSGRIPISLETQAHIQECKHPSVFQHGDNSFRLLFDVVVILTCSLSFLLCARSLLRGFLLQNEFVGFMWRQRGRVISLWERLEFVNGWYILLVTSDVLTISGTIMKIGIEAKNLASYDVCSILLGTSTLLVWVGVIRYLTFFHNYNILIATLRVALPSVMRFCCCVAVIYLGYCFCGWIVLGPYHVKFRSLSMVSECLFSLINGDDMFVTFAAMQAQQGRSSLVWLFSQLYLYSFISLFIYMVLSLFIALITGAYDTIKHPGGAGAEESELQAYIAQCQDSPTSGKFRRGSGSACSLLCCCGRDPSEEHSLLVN
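Tet-induced TRPML1-DL cells loaded with Ca8 no-wash calcium dye were read kinetically on FDSS. Compound addition was followed by EC80 agonist 54-4 (4 uM final); inhibition was read over 110 s.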
uPA generation = qHTS for Inhibitors of Cell Surface uPA Generation; cell surface uPA generation assay, qHTS; Potency, µM (series often up to 38.3 µM), usual class: inhibitors; actives 0.31% (n = 330,000); active = well fitted inhibition curve with a large enough effect; inconclusive = small, poorly fitted or top-dose-only effect; inactive = no such curve, though single readings can be large or run the other way; tested in mouse RAW 264.7 cells; note: nearly all actives have a fitted effect of over 55% in size
TRPML1 agonist = qHTS for Agonists of the Human Mucolipin Transient Receptor Potential 1 (TRPML1). Mucolipin-1 (Homo sapiens), Q9GZU1. TRPML1-expressing cells, Ca2+ dye fluorescence, FDSS. activation, % (test concentration not listed). actives 0.12% (n = 410,000); in the data active = activation above about 50%; inconclusive = mostly about 30% to 49%
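Kinetic FDSS Ca2+ read in Tet-induced TRPML1-DL cells (ABD Ca8 dye plus quencher, 45-90 min RT loading): baseline, then compound, then 110 s agonist window; EC80 agonist 54-4 at 4uM final added afterwards for a 110 s antagonist window.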
miR-21 act = qHTS Assay for Modulators of miRNAs and/orActivators of miR-21. HeLa miR-21 FLuc reporter, luciferase, 48 h. Potency, µM (series often up to 38.3 µM), actives largely listed as activators. 340,000 tested, under 10 active; active = well fitted curve in the direction sought with a large enough effect; inconclusive = small, poorly fitted or top-dose-only effect, or another doubt; inactive = no such curve, though single readings can be large or run the other way;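 note: miR-21 action dims this reporter so a rising signal means less miR-21 action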
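HeLa cells stably expressing CMV-driven firefly luciferase with a downstream miR-21 binding sequence, endogenously expressing miR-21, were treated with titrations (up to about 40uM final) for 48 hours at 37 degree Celsius. Luciferase luminescence was read after lysis.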
Large screens that a line does not name were inactive. This is a sample that favours compounds with a hit; in the whole collection about 0.34% have one here.

COc1ccc2ccccc2c1/C=N/NC(=O)c1cccc(Br)c1	none
COc1cc(NC(=S)NC(=O)C(C)C)ccc1NC(=O)c1cc2ccccc2o1	none
CCCCCCC#Cc1ccc2c(c1)COc1c3ccccc3nn1-2	none
CCCN(CCC)c1ccc(/C=C/c2sc3ccccc3[n+]2CCCCI)cc1	none (no result: TRPML1 inh, uPA generation, miR-21 act)
O=C(Nc1ccccc1OC(=O)c1ccccc1)c1ccccc1	uPA generation 11.2µM (no result: TRPML1 inh, TRPML1 agonist, miR-21 act)
COc1ccc(NC(=O)C2CC2)cc1S(=O)(=O)N1CCOCC1	none (no result: miR-21 act)
Cc1ccc(NS(=O)(=O)c2ccc(C(=O)N3CCN(S(=O)(=O)c4ccccc4)CC3)cc2)cc1	uPA generation 7.08µM (no result: miR-21 act)
COc1ccc(N2CSC3=C(C#N)C(c4ccc(OC)c(OC)c4)CC(=O)N3C2)c(OC)c1 (centres undefined)	none
COc1ccc(C2CC(=O)N3CN(c4ccc(C)c(Cl)c4)CSC3=C2C#N)cc1OC (centres undefined)	uPA generation 7.08µM
Cc1cc(C(C)(C)C)cc(C)c1C[n+]1ccc2ccccc2c1	uPA generation 4.47µM, miR-21 act inconclusive
COc1cc(OC)c2c(-c3cccc(-c4sccc4C(C)=O)c3)cc(=O)oc2c1	uPA generation 2.82µM (no result: miR-21 act)
COc1cc(/C=C2\SC(=S)N(Nc3ncc(C(F)(F)F)cc3Cl)C2=O)ccc1O	none
Cc1ccc(C(=O)c2c3ccc([N+](=O)[O-])cc3[n+]([O-])n2CCC(N)=O)cc1	uPA generation 1.41µM
COc1cc(NC(=O)C(C)C)ccc1NC(=O)c1cc2ccccc2o1	uPA generation 14.1µM (no result: TRPML1 inh, TRPML1 agonist)
CCOC(=O)CNC(c1ccccc1)c1cc(Br)ccc1NC(=O)CCN1CCOCC1 (centres undefined)	uPA generation 12.6µM
O=C(Nc1ccc(NC(=O)c2ccccn2)cc1)C(=O)Nc1ccc2c(c1)OCCO2	none
CC(C)(C)n1ncc2c(=O)n(Cc3cccc(OC(F)(F)F)c3)cnc21	none (no result: uPA generation, miR-21 act)
CN1/C(=C\C=C2/C(=O)Oc3ccccc3C2=O)C(C)(C)c2ccccc21	TRPML1 agonist 98.5
Cc1ccc(Nc2nnc(-c3cc4c(ccc5ccccc54)oc3=O)s2)cc1	none (no result: uPA generation)
Cc1cc2nn(-c3ccccc3)nc2cc1NC(=O)c1cccs1	none
CC(=O)Nc1cc2nn(-c3ccccc3)nc2cc1C	uPA generation 5.01µM
CN1CCN(c2ccc(S(=O)(=O)N3CCOCC3)cc2NC(=O)C2CCCCC2)CC1	none (no result: miR-21 act)
CCCCCCCNC1=CC(=O)CC(c2ccccc2)C1 (centres undefined)	uPA generation 8.91µM
CCN1CCN(c2ccc(S(=O)(=O)N3CCOCC3)cc2NC(=O)C2CCC(C(C)(C)C)CC2)CC1 (centres undefined)	uPA generation 4.47µM (no result: miR-21 act)
O=C(O)c1ccccc1-c1ccc(/C=C2\SC(=O)N(c3ccccc3)C2=O)o1	none
COc1ccc(-c2csc(NC(=O)c3ccccc3NS(=O)(=O)c3ccc(F)c(F)c3)n2)cc1	miR-21 act inconclusive
COc1ccc(NC(=O)C2CCC(C(C)(C)C)CC2)cc1S(=O)(=O)N1CCCCC1 (centres undefined)	TRPML1 agonist 83.8
CCN(CC)C(=O)N1CCN(/[N+]([O-])=N/Oc2ccc([N+](=O)[O-])cc2[N+](=O)[O-])CC1	none (no result: uPA generation, miR-21 act)
Clc1cccc[n+]1CCc1ccccc1	none (no result: TRPML1 inh, uPA generation, miR-21 act)
CCN(CC)c1ccc2cc(-c3nnc(Nc4ccc(C)cc4)s3)c(=O)oc2c1	TRPML1 agonist 67.1 (no result: uPA generation)
CC(C)[C@@H](CO)NC(=O)c1ccc2c3n(nc2c1)-c1ccccc1CO3	uPA generation 1.26µM
CCCN1C(=O)/C(=C\C=C2\N(CC)c3ccccc3C2(C)C)SC1=S	none
O=C(CN1CCCC1)N/N=C/c1c(O)ccc2ccccc12	uPA generation 5.01µM
CN1/C(=C\C=C2/SC(=S)NC2=O)C(C)(C)c2ccccc21	uPA generation inconclusive, TRPML1 agonist 85.4
Brc1ccc[n+](CCC2CCCCC2)c1	none (no result: TRPML1 inh, uPA generation, miR-21 act)
O=C(N/N=C/c1c(O)ccc2ccccc12)C(=O)N1CCCC1	none (no result: uPA generation, miR-21 act)
COc1cc2nc(N3CCCN(C)CC3)nc(NC3CCNCC3)c2cc1OC	none (no result: TRPML1 inh, uPA generation, miR-21 act)
Nc1ccccc1SC(CC(=O)c1ccccc1)c1ccccc1 (centres undefined)	none (no result: uPA generation, miR-21 act)
Cc1ccc2c(c1)COc1c3ccc(C(=O)O)cc3nn1-2	uPA generation inconclusive
CC(=O)Nc1ccc(/C=N/N2C(=O)NC(C)(c3ccc(OC(F)F)cc3)C2=O)cc1 (centres undefined)	TRPML1 agonist 50.0
CN(C)c1ccc(/C=C2\SC(=S)N(Nc3ncc(C(F)(F)F)cc3Cl)C2=O)cc1	TRPML1 agonist 52.8 (no result: uPA generation)
O=C1S/C(=C\c2ccc(N3CCOCC3)o2)C(=O)N1c1ccccc1	TRPML1 agonist 56.7
O=C(C[n+]1cccc2cccc(O)c21)c1ccc(Br)cc1	none (no result: TRPML1 inh, uPA generation, miR-21 act)
O=C(Cc1ccc(OCc2ccccn2)cc1)NO	none (no result: TRPML1 inh, uPA generation, miR-21 act)
CC(C)NC(=O)c1ccc2c3n(nc2c1)-c1ccccc1CO3	uPA generation 0.794µM
CC(C)(C)n1ncc2c(=O)n(Cc3ccc(Cl)c(F)c3)cnc21	none (no result: uPA generation, miR-21 act)
O=C(N/N=C/c1c(O)ccc2ccccc12)c1cccc(C(F)(F)F)c1	TRPML1 agonist 91.5, miR-21 act inconclusive
CC(C(Sc1ccccc1N)c1ccccc1)[N+](=O)[O-] (centres undefined)	uPA generation 11.2µM
O=C(Nc1ccc2c(c1)OCCO2)c1ccccn1	uPA generation 3.55µM
COc1ccc(S(=O)(=O)Nc2cccc(-c3ccc4nncn4n3)c2)cc1F	uPA generation 2.82µM
C=C1C=C(C(F)F)n2ncc(C(=O)NCc3ccccc3OC)c2N1	none (no result: TRPML1 inh, uPA generation, miR-21 act)
CC1(c2ccc(OC(F)F)cc2)NC(=O)N(CC(=O)Nc2ccccc2)C1=O (centres undefined)	TRPML1 agonist inconclusive
O=S(=O)(Nc1cccc(-c2ccc3nncn3n2)c1)c1cccc(F)c1	none (no result: miR-21 act)
O=C(Cc1ccc(OCC2CCCCC2)cc1)NO	none (no result: TRPML1 inh, uPA generation, miR-21 act)
Cc1cccc2sc(NNC(=O)c3ccc(S(=O)(=O)N4CCCC(C)C4)cc3)nc12 (centres undefined)	uPA generation 8.91µM
C/C=C(\NNC(C)=O)c1ccc(O)cc1	none (no result: TRPML1 inh, uPA generation, miR-21 act)
Cc1cnc2ccccc2c1/C=C/c1ccc(N)cc1	none (no result: TRPML1 inh, uPA generation, miR-21 act)
NC(=Nc1ccc(Cl)cc1)c1ccccc1	TRPML1 agonist 64.8
COCCn1c2nc(=O)n(-c3ccccc3)c(=O)c-2nc2ccccc21	TRPML1 agonist 58.9 (no result: uPA generation, miR-21 act)
O=C(CCl)Nc1cccc(S(=O)(=O)NC2=NCCCCC2)c1	uPA generation 2.51µM (no result: miR-21 act)
Nc1c(Cl)cc(/C=C2\C=Cc3ccccc32)cc1Cl	none (no result: TRPML1 inh, uPA generation, miR-21 act)
CN1C(=CC=C2C=C(I)C(=O)C(I)=C2)C(C)(C)c2ccccc21	none
COCCn1c(C)cc(C(=O)COC(=O)c2ccccc2Br)c1C	uPA generation 2.51µM
O=C(O)c1cc2cccc([N+](=O)[O-])c2[nH]1	none (no result: TRPML1 inh, uPA generation, miR-21 act)
CC(C)NC(=O)COC(=O)c1ccccc1OCC(=O)Nc1ccc(Br)cc1	none (no result: TRPML1 inh, uPA generation, miR-21 act)
Cc1ccc(N2C(=O)c3cccc4c(N)ccc(c34)C2=O)c2cccnc12	TRPML1 agonist 90.4
